Assay results: PubChem BioAssay AID602270 (The Scripps Research Institute Molecular Screening Center, 2012)
This is one part of the list. No stated cut-off is given here; in the data, active means activation above about 4%; inactive means the rest.

The compounds below were run on Methionine sulfoxide reductase A (Bos taurus) (assay: methionine sulfoxide reductase A activation – biochemical, absorbance, bovine, HTS, confirmation (AID 602270;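 further: enzyme coupled to thioredoxin and thioredoxin reductase with NADPH; 0% = vehicle wells and 100% = reference activator wells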)). Conditions: purified bovine MsrA, absorbance read-out; at 10.6 µM; active compounds read high.

activation, inactive:
O=C(O)/C=C/c1cn(Cc2ccccc2)nc1-c1cccs1 -1.62%
O=C(CCN1CCN(c2ccccc2)CC1)NNC(=S)Nc1ccccc1 -0.61%
CCCN(CC(=O)Nc1ccccc1C)C(=O)c1ccc2[nH]c3c(c2c1)CC(C)CC3 (stereo not drawn) 2.07%
COc1ccc(C(=O)COC(=O)c2ccc([N+](=O)[O-])s2)cc1OC 2.35%
CCOc1cccc(-n2nnnc2-c2ccc(OC)cc2)c1 -1.06%
COc1ccc([C@H]2CC(=O)C=C(/C=C/c3ccccc3)C2)cc1 -2.68%
O=C1C(Sc2cccc(F)c2)=C[C@@]2(O)CC[C@@H](O)[C@]1(Sc1cccc(F)c1)[C@H]2O -4.14%
COc1ccc(C(CNC(=O)c2cc3c(s2)CCCC3)N2CCOCC2)cc1 (stereo not drawn) 0.61%
